NadD block = blocks S. aureus nicotinate mononucleotide adenylyltransferase | hit rate 0.78% among 360,000 | purified NadD enzyme, colorimetric absorbance read-out | inhibition, % at 20 µM | AID 602399; in the data active means inhibition above about 26%
PP1 inh = counter-screen for PP5 inhibitors: inhibitors of human PP1-alpha; P62136; purified PP1alpha, OMFP fluorescence; inhibition, % at 6.7 µM; hit rate 0.9% among 320,000; AID 2235;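 active means inhibition above the mean inhibition of all tested compounds plus 3 SD, computed separately for each screening campaign, cut at about 15% in these data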
Target sequence (P62136 whole entry, looked up): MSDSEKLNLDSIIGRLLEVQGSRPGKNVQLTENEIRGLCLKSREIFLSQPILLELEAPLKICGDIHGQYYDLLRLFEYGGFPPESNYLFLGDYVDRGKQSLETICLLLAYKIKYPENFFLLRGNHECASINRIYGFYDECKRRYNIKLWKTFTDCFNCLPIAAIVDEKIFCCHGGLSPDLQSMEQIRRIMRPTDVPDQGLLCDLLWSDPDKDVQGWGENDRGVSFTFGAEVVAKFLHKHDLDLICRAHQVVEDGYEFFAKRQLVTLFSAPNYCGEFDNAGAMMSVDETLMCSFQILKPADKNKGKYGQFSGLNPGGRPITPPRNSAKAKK
Granule exo inh = lytic granule exocytosis inhibition; TALL-104 LAMP-1 surface exposure, flow cytometry; cells stimulated with thapsigargin and PMA; inhibition, % at 10 µM; hit rate 0.66% among 360,000; AID 651702;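 active means inhibition above about 55%, limit read from the data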
B2AR ag = human beta-2 adrenergic receptor agonism by FAP. P07550. Am2.2-beta2AR cells, FAP receptor internalization, flow cytometry. response, % (test concentration not listed). hit rate 0.43% among 340,000;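 active means response above a set limit, near 3 SD of response in nonfluorescent compounds, cut at about 42% in these data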
GRK2 aptamer HTS = blocks RNA aptamer binding to human GRK2. inhibition of aptamer binding, % at 10 µM. bead flow cytometry, FAM-aptamer displacement from GRK2. hit rate 0.59% among 330,000. P25098;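 active means inhibition of aptamer binding above 40%, roughly 3 SD of noise, on plates passing a quality check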;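 further: median bead fluorescence of bound FAM aptamer so fluorescent compounds give negative values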
Beta2AR ag CP1 = activates human beta-2 adrenergic receptor | shares compounds with B2AR ag | Am2.2-beta2AR cells, FAP surface receptor, flow cytometry; hits give low values | percent response (surface receptor), % at 10 µM | hit rate 25% among 1,100 | AID 540358;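 active means surface receptor percent response at or below 58%, roughly 3 SD from nonfluorescent compounds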
FAP fluor counter = counter-screen for beta-2AR agonists: fluorescence in Am2.2 cells | FAP fluorogen flow cytometry, fluorescence counterscreen; hits give low values | AID 588765 | 1,100 tested, under 10 active | shares compounds with B2AR ag | calls only at 10 µM;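 active means percent response below a set limit in fluorescence channel 1 and below 50% in channel 8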
The depositor's hits bear a star; i = inactive; · = no result given. A selection: hits, their analogues and other compounds. The true share with any hit is near 2.9%.

SMILES | NadD block | PP1 inh | Granule exo inh | B2AR ag | GRK2 aptamer HTS | Beta2AR ag CP1 | FAP fluor counter
COc1ccc(CNC(=O)CN(C(=O)c2snc(C(N)=O)c2N)c2ccc(F)cc2)cc1 | -6 | 7 | 10 | 47* | 5 | 87 | i
COc1ccc(C(C(=O)NC(C)(C)C)n2c(=O)c(-c3ccccc3)nc3ccccc32)cc1 (centres undefined) | · | · | 1 | · | · | · | ·
O=C(Nc1nc2ccccc2s1)c1cc(-c2ccco2)nc2ccccc12 | 23 | -2 | -5 | 3 | 2 | · | ·
C=CCN(Cc1cn(C)nc1-c1cccc(Cl)c1)C1CCS(=O)(=O)C1 (centres undefined) | 0 | 0 | 2 | 0 | 1 | · | ·
COc1ccc(CCNC(=O)Cc2cccc(C(F)(F)F)c2)cc1OC | -8 | -3 | -6 | 83* | 2 | 102 | i
COC(=O)CSc1nc(N)c(C#N)c(-c2ccc(O)cc2)c1C#N | -6 | 1 | 1 | 67* | 0 | 76 | i
Cc1oc2c(c1C(=O)N1CCC(C)CC1)C(=O)c1ccccc1C2=O | · | 0 | · | · | 0 | · | ·
O=C(Cn1cncn1)c1ccc(F)cc1F | -1 | -3 | -2 | -7 | 0 | · | ·
COc1ccc(C(=O)NCc2ccc3c(c2)cc(C)n3C)cc1 | 2 | -5 | -1 | -10 | 1 | · | ·
Cc1ccc2[nH]c(C(=O)NN=C3CCCCC3)c(-c3ccccc3)c2c1 | 5 | -2 | 21 | 6 | 0 | · | ·
Cc1ccc(CNc2ccc([N+](=O)[O-])cc2C(N)=O)cc1 | -17 | 3 | 13 | -3 | 1 | · | ·
COCCNC(=O)c1c(N)n(CCCn2ccnc2)c2nc3ccccc3nc12 | 6 | -4 | 1 | 65* | 4 | 114 | i
Cc1oc2ccc(O)c(CN(C)C)c2c1C(=O)c1ccccc1 | 0 | -1 | -2 | -21 | 0 | · | ·
CCC1CCCCN1CC(=O)Nc1cc(C)nn1-c1nc(C)cc(C)n1 (centres undefined) | -2 | -4 | 1 | -13 | 0 | 123 | i
CCn1nc(NS(=O)(=O)c2ccc([N+](=O)[O-])cc2)c2cc3ccccc3nc21 | 8 | 6 | 6 | 64* | 3 | 118 | i
CCCN(CCC)S(=O)(=O)c1ccc(Cl)c([N+](=O)[O-])c1 | -1 | -3 | 1 | 44* | 1 | 107 | i
N#CC(C(=S)Nc1ccccc1)c1nc2ccccc2[nH]1 (centres undefined) | 4 | -6 | 28 | -7 | 1 | 131 | i
CN(C(=O)c1ccc(NC(=O)Cc2cccc(NC(=O)C3CCN(C(=O)C4CC4)CC3)c2)cc1)C1CCCC1 | 1 | -3 | 0 | -4 | 0 | 107 | i
CCOc1cccc(CN2CCC(Oc3ccc(C(=O)N4CCCC4)cc3)CC2)c1 | -4 | 2 | 0 | -6 | 1 | 114 | i
Cc1ccc(-c2cc(C(=O)O)c3cc(Br)ccc3n2)o1 | 0 | 2 | 4 | -1 | 3 | · | ·
C=CCOc1ccc(/C=N/n2nnnc2N)cc1OC | -8 | -3 | 5 | 3 | 0 | · | ·
Cc1ccc(S(=O)(=O)Nc2ccccc2C(=O)N2CCCCC2)cc1 | 2 | -3 | 3 | -2 | 0 | · | ·
O=C(O)C1C2CCC(C2)C1C(=O)NCCc1ccccc1 (centres undefined) | 3 | 5 | 0 | -2 | 0 | · | ·
CCOc1ccc(CCNC(=O)c2ccc3c(=O)[nH]c4c(C(=O)NC(C)C)sc(=S)n4c3c2)cc1 | 30 | 0 | 5 | 6 | 2 | · | ·
CN(C(=O)c1ccc(NC(=O)Cc2cccc(NC(=O)C3CCN(C(=O)C4CCCC4)CC3)c2)cc1)C1CC1 | 1 | · | -4 | -5 | · | 132 | i
CN(C(=O)c1ccc(NC(=O)Cc2cccc(NC(=O)C3CCN(C(=O)C4CCC4)CC3)c2)cc1)C1CCCC1 | 5 | -5 | 5 | 5 | 2 | 119 | i
CCOc1ccc(OCC)c(S(=O)(=O)NCc2cccnc2)c1 | 0 | 2 | 0 | 2 | 0 | · | ·
Cc1ccccc1N=C1NC(=O)/C(=C/c2cccn2-c2cccc(C(=O)O)c2)S1 | · | · | · | -9 | · | · | ·

Compound activity as filed in PubChem BioAssay.
